# In ChEMBL document CHEMBL4513216, “Probing the Open Global Health Chemical Diversity Library for Multistage-Active Starting Points for Next-Generation Antimalarials” (ACS Infect Dis, 2020):
# The campaign covered roughly 69,000 compounds. About 8,600 (12%) showed an effect of 50% or more. Shown is part of a subset that was picked to be rich in strong results.
# System: Plasmodium berghei
# Assay: Screen against P. berghei liver stage (PbLuc), transformed with Luciferase, at 10uM
# Assay type: functional, HepG2
# Settings: tested at 10 uM
row,Compound,INHIBITION
1,CN(CC(=O)NC1CC1)S(=O)(=O)c1ccc(F)cc1Cl,-26.8%
2,O=C1CC2(CCCNC2)C(=O)N1Cc1cccc(Cl)c1 (stereo unspecified),-4.82%
3,CC(C)Cc1cc(C(=O)NCCc2nnc(N)s2)n(C)n1,-24.7%
4,Cc1cnn(C2CN(C(C)c3nc(-c4ccccc4)no3)C2)c1 (stereo unspecified),84%
5,CC(C)C(=O)N1CCC2(CC1)NC(=O)c1ccccc12,39.3%
6,O=C(NCc1ccoc1)NC1CCCN(c2ncccn2)C1 (stereo unspecified),-22.1%
7,CCS(=O)(=O)c1ccccc1N1CCC(NC(=O)C(C)C)CC1,-25.8%
8,CC(C)(C)c1n[nH]cc1CNCC1CCN(CC(F)(F)F)C1 (stereo unspecified),-35.2%
9,C[C@H]1CN(C)C[C@@]12COCCN(C(=O)Cc1ccccc1)C2,-21.7%
10,CNC(=O)Cc1ccc(NC(=O)NC(C)C(C)C)cc1 (stereo unspecified),-9.48%
11,Cc1nccn1CCCN1CCCC(c2nccn2C)C1 (stereo unspecified),34.2%
12,CC(=O)Nc1ccc(CNCC(O)c2ccc(Cl)cc2)cc1 (stereo unspecified),45.7%
13,Cc1ccc(OC2(C(=O)NC(C)c3csc(C)n3)CCNCC2)cc1 (stereo unspecified),41.2%
14,CC(c1nncn1C)n1cc(-c2cc(CN3CCCC3)cs2)nn1 (stereo unspecified),57.2%
15,CCN(CC1CCOC1)C(=O)Nc1ccc(N2CCOCC2)nc1 (stereo unspecified),36.05%
16,CCCN(CCC)S(=O)(=O)c1cc(NC(C)=O)ccc1C,71.2%
17,Cc1nc(CN2C(=O)COC3(CCN(C)CC3)C2C)cs1 (stereo unspecified),8.03%
18,CC(NC(=O)c1cc(-c2cccc(Cl)c2)no1)C(=O)N(C)C (stereo unspecified),-21.6%
19,CN(Cc1ccccn1)C(C(=O)O)c1ccc2c(c1)OCO2 (stereo unspecified),40.3%
20,Cc1nc(C2CCCN2Cc2nc(C3CC3)no2)no1 (stereo unspecified),26.9%
21,COCc1cc(N(C)Cc2ncnn2C)nc(C(C)(C)C)n1,50.8%
22,CCN1C[C@H]2CCN(C(=O)Cc3cccc(OC)c3)CC[C@H]2S1(=O)=O,52.4%
23,O=C(CCCNC(=O)NCC1CCCO1)Nc1ccc(Cl)cc1 (stereo unspecified),25.8%
24,Cc1cc(N2CCC(NC(C)Cc3ccsc3)CC2)nc(C)n1 (stereo unspecified),27.9%
25,Nc1nccc(N2CCCC(CO)(CCOc3ccccc3)C2)n1 (stereo unspecified),86.8%
26,Cn1cc(NC(=O)Nc2ccc3c(c2)OCO3)cn1,24%

row,Compound,INHIBITION
1,CCN(Cc1cc(Cl)ccc1OC)Cc1cc(C)nn1C,57.9%
2,Cc1csc(C(=O)N2CCC3(CC(N(C)c4ccncn4)C3)C2)c1 (stereo unspecified),-10.8%
3,CCCc1cc(C(=O)Nc2nc(SC)ns2)n(C)n1,-106.9%
4,O=C1CN(C(=O)C2CCCCC2)CC(O)CN1Cc1ccc(Cl)cc1 (stereo unspecified),-0.473%
5,COc1ccsc1C(=O)Nc1cc(CN2CCOCC2)ccc1C,-29.4%
6,CCOc1ncccc1NC(=O)N1CCCN(C(=O)OC)CC1,-5.1%
7,CN(C)CCN(Cc1ccccn1)Cc1ccnn1C1CCCCO1 (stereo unspecified),18.3%
8,CCNC(=O)c1cnc(Cc2ccc(F)cc2)s1,17.4%
9,O=c1[nH]c2cc3c(cc2cc1CN1CCCC1c1ccccn1)CCC3 (stereo unspecified),56.5%
10,O=C(NCCOc1ccccc1)Nc1cc(C(F)(F)F)c[nH]c1=O,9.895%
11,CCN1C(=O)CCCC12CCCN(C(=O)c1occc1C)C2 (stereo unspecified),23.5%
12,Cc1nccn1CCN(C)c1cc(C(C)C)nc2ccnn12,51.3%
13,CC(C)c1nc(-c2ccnc(N3CCNCC3)n2)no1,18.2%
14,N#Cc1cccc(N2CCCC(CO)(CCOc3ccccc3)C2)n1 (stereo unspecified),25.7%
15,CCOc1ccccc1N1CCN(CC2(O)CCCNC2)CC1 (stereo unspecified),29.2%
16,Cc1csc(C2CCCN(C(=O)c3cccc4c3OCO4)C2)n1 (stereo unspecified),27.6%
17,O=C(CCN1CCCO1)N1CCCC(CO)(CCCc2ccccc2)C1 (stereo unspecified),-4.56%
18,CC(C)(C)c1cnc(CN2CCCS(=O)(=O)CC2)o1,-7.94%
19,Cc1cc(CN2CC[C@H]3OCC[C@@]3(C(=O)N3CCOCC3)C2)no1,14.6%
20,CCC(C)N(C)S(=O)(=O)c1ccc(CCNC(C)=O)s1 (stereo unspecified),13.7%
21,Cc1cc(C)n(-c2cncc(NCCNC(=O)c3cccnc3)n2)n1,31.9%
22,O=C(C1CCOC1)N1CCN(CCn2cccn2)c2ncccc2C1 (stereo unspecified),11.3%
23,Cc1cccc(C(=O)N2C[C@H](NS(C)(=O)=O)[C@@H]3OCCC[C@@H]32)n1,31.1%
24,CN(C)CCN1CCC2(CCN(C(=O)c3ccncc3)CC2)C1=O,13.7%
25,COCCOc1ncccc1C(=O)Nc1ccc(-n2cncn2)c(F)c1,13.1%
